Laboratory results taken from the supplement of paper PMC4466140.

Target: ScBbc1
Experiment: SPOT peptide array binding signal intensity (averaged, normalized) (arbitrary units (background-subtracted, floor 0; scale differs between SH3 domains)); higher = stronger binding of the SH3 domain to the peptide
Method in brief: (§1)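 Four yeast species supplied the SH3 domains, which were expressed as GST fusions in E. coli BL21(DE3) and purified on glutathione Sepharose. Incubation with cellulose membranes carrying synthetic 15-mer peptides, cysteines exchanged for serines, ran overnight at 4°C at 10 μg/ml in TBS-based blocking buffer. Binding signal is reported as normalized, background-subtracted spot intensity averaged over replicates, in arbitrary units not shared between domains.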

Binder	SPOT peptide array binding signal intensity
APPLPPTAPPPPSLP	≤ 0

Target: ScBem1-D1
Experiment: as above
Method in brief: as §1

Binder	SPOT peptide array binding signal intensity
APPLPPTAPPPPSLP	0.5

Target: ScBzz1-D1
Experiment: as above
Method in brief: as §1

Binder	SPOT peptide array binding signal intensity
APPLPPTAPPPPSLP	≤ 0

Target: ScBzz1-D2
Experiment: as above
Method in brief: as §1

Binder	SPOT peptide array binding signal intensity
APPLPPTAPPPPSLP	≤ 0

Target: ScCyk3
Experiment: as above
Method in brief: as §1

Binder	SPOT peptide array binding signal intensity
APPLPPTAPPPPSLP	2

Target: ScFus1
Experiment: as above
Method in brief: as §1

Binder	SPOT peptide array binding signal intensity
APPLPPTAPPPPSLP	≤ 0

Target: ScHof1
Experiment: as above
Method in brief: as §1

Binder	SPOT peptide array binding signal intensity
APPLPPTAPPPPSLP	212

Target: ScHse1
Experiment: as above
Method in brief: as §1

Binder	SPOT peptide array binding signal intensity
APPLPPTAPPPPSLP	≤ 0

Target: ScLsb1
Experiment: as above
Method in brief: as §1

Binder	SPOT peptide array binding signal intensity
APPLPPTAPPPPSLP	≤ 0

Target: ScLsb2
Experiment: as above
Method in brief: as §1

Binder	SPOT peptide array binding signal intensity
APPLPPTAPPPPSLP	≤ 0

Target: ScLsb3
Experiment: as above
Method in brief: as §1

Binder	SPOT peptide array binding signal intensity
APPLPPTAPPPPSLP	≤ 0

Target: ScLsb4
Experiment: as above
Method in brief: as §1

Binder	SPOT peptide array binding signal intensity
APPLPPTAPPPPSLP	4

Target: ScMyo3
Experiment: as above
Method in brief: as §1

Binder	SPOT peptide array binding signal intensity
APPLPPTAPPPPSLP	3490

Target: ScMyo5
Experiment: as above
Method in brief: as §1

Binder	SPOT peptide array binding signal intensity
APPLPPTAPPPPSLP	3170

Target: ScNbp2
Experiment: as above
Method in brief: as §1

Binder	SPOT peptide array binding signal intensity
APPLPPTAPPPPSLP	0.5

Target: ScPex13
Experiment: as above
Method in brief: as §1

Binder	SPOT peptide array binding signal intensity
APPLPPTAPPPPSLP	≤ 0

Target: ScRvs167
Experiment: as above
Method in brief: as §1

Binder	SPOT peptide array binding signal intensity
APPLPPTAPPPPSLP	≤ 0

Target: ScSho1
Experiment: as above
Method in brief: as §1

Binder	SPOT peptide array binding signal intensity
APPLPPTAPPPPSLP	≤ 0

Target: ScSla1-D1-D2
Experiment: as above
Method in brief: as §1

Binder	SPOT peptide array binding signal intensity
APPLPPTAPPPPSLP	≤ 0

Target: ScSla1-D3
Experiment: as above
Method in brief: as §1

Binder	SPOT peptide array binding signal intensity
APPLPPTAPPPPSLP	0.5

Target: SpAbp1-D1
Experiment: as above
Method in brief: as §1

Binder	SPOT peptide array binding signal intensity
APPLPPTAPPPPSLP	≤ 0

Target: SpBbc1
Experiment: as above
Method in brief: as §1

Binder	SPOT peptide array binding signal intensity
APPLPPTAPPPPSLP	1

Target: SpBzz1-D1
Experiment: as above
Method in brief: as §1

Binder	SPOT peptide array binding signal intensity
APPLPPTAPPPPSLP	525

Target: SpBzz1-D2
Experiment: as above
Method in brief: as §1

Binder	SPOT peptide array binding signal intensity
APPLPPTAPPPPSLP	≤ 0

Target: SpCyk3
Experiment: as above
Method in brief: as §1

Binder	SPOT peptide array binding signal intensity
APPLPPTAPPPPSLP	1

Target: SpHof1
Experiment: as above
Method in brief: as §1

Binder	SPOT peptide array binding signal intensity
APPLPPTAPPPPSLP	≤ 0

Target: SpHof1-2
Experiment: as above
Method in brief: as §1

Binder	SPOT peptide array binding signal intensity
APPLPPTAPPPPSLP	4

Target: SpHof1-3
Experiment: as above
Method in brief: as §1

Binder	SPOT peptide array binding signal intensity
APPLPPTAPPPPSLP	0.5

Target: SpHse1
Experiment: as above
Method in brief: as §1

Binder	SPOT peptide array binding signal intensity
APPLPPTAPPPPSLP	10.5

Target: SpLsb1
Experiment: as above
Method in brief: as §1

Binder	SPOT peptide array binding signal intensity
APPLPPTAPPPPSLP	≤ 0

Target: SpLsb4
Experiment: as above
Method in brief: as §1

Binder	SPOT peptide array binding signal intensity
APPLPPTAPPPPSLP	≤ 0

Target: SpMyo1
Experiment: as above
Method in brief: as §1

Binder	SPOT peptide array binding signal intensity
APPLPPTAPPPPSLP	2050

Target: SpNbp2
Experiment: as above
Method in brief: as §1

Binder	SPOT peptide array binding signal intensity
APPLPPTAPPPPSLP	6.5

Target: SpPex13
Experiment: as above
Method in brief: as §1

Binder	SPOT peptide array binding signal intensity
APPLPPTAPPPPSLP	≤ 0

Target: SpRvs167
Experiment: as above
Method in brief: as §1

Binder	SPOT peptide array binding signal intensity
APPLPPTAPPPPSLP	24.3

Target: SpSla1-D1-D2
Experiment: as above
Method in brief: as §1

Binder	SPOT peptide array binding signal intensity
APPLPPTAPPPPSLP	≤ 0

Target: SpSla1-D3
Experiment: as above
Method in brief: as §1

Binder	SPOT peptide array binding signal intensity
APPLPPTAPPPPSLP	≤ 0
